Bioassay records from PubChem BioAssay.
PfHsp90 set2: growth inhibition of PfHsp90-expressing yeast, primary screen, antimalarial PfHsp90 inhibitor project, S. cerevisiae, BacTiter-Glo luminescence, single point, set 2; inhibition, % at 9.4 µM; 0.32% of 310,000 active; AID 504621, 2011; BacTiter-Glo ATP, 48 h; yeast lacking PDR1 and PDR3 efflux regulators;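 active = every replicate shows inhibition above about 80%, whatever the replicate mean, limit read from the data; inconclusive = mean inhibition reaches the set limit but some replicate falls short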;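 note: 0% = DMSO neutral controls and 100% = 20 µM radicicol positive controls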
tim23-1 inh: growth inhibitors of tim23-1 mutant yeast, primary screen, luminescence, uHTS; S. cerevisiae tim23-1 growth, BacTiter-Glo luminescence, 24 h; inhibition, % at 20 µM; 1.3% of 330,000 active; AID 463212, 2010;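 active = growth inhibition of the mutant yeast at or above 50%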;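 note: temperature-sensitive mutant grown at 25 °C; plate controls were DMSO-treated mutant yeast for no effect and medium wells lacking yeast for full effect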
tim10-1 inh: growth inhibitors of tim10-1 mutant yeast, primary screen, luminescence, uHTS; S. cerevisiae tim10-1 ts strain growth, BacTiter-Glo, 24 h; inhibition, % at 20 µM; 2.2% of 330,000 active; AID 463190, 2010;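 active = inhibition of at least 40%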;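 note: mutant grown at 25 °C; 0% = DMSO wells with yeast and 100% = wells holding no yeast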
SKKanGAS inh: S. pyogenes SKKanGAS growth inhibitors in kanamycin, primary screen, streptokinase expression inhibitor project, SKKanGAS strain, BacTiter-Glo luminescence; 6 h; inhibition, % at 7.5 µM; 1.3% of 300,000 active; AID 1662, 2009;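 active = mean replicate score, as percent of positive control median, at least 50; inconclusive = mean below 50 but one replicate at or above 50; inactive = mean and every replicate below 50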;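 note: strain carries kanamycin resistance gene driven by streptokinase promoter and grows in 40 µg/ml kanamycin; loss of luminescence reflects streptokinase promoter inhibition or plain growth inhibition; 0% = median of DMSO wells and 100% = positive control at its reference dose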
TIM10 inh: growth inhibitors of isogenic TIM10 control yeast, primary screen, counter-screen for tim10-1 yeast inhibitor project, luminescence, uHTS; S. cerevisiae TIM10 strain growth, BacTiter-Glo luminescence, 24 h; inhibition, % at 10 µM; 1.4% of 330,000 active; AID 463195, 2010;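 active = inhibition of 40% or more at the single tested concentration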;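 note: wild-type TIM10 isogenic control strain grown at permissive 25 °C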
Calb FLC: C. albicans growth inhibition with fluconazole, primary screen, CaCi-2 strain, Alamar Blue fluorescence | C. albicans CaCi-2 (fluconazole-resistant clinical isolate) + fluconazole, 48 h | growth inhibition, % (no concentration beside the values) | 0.57% of 300,000 active | AID 1979, 2009;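 active = growth inhibition above about 58% in most replicates, limit read from the data, passing the limit was not always enough; inconclusive = exactly half the replicates above a set limit; inactive = most replicates below a set limit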;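 note: all wells also contain fluconazole at 8 µg/ml as a sub-toxic cotreatment; 0% = median of DMSO wells and 100% = median of geldanamycin control wells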
TIM10 conf: growth inhibitors of wild-type TIM10 yeast, confirmation, counter-screen for tim10-1 synthetic lethality project, single concentration, luminescence, S. cerevisiae; inhibition, % at 10 µM; S. cerevisiae tim10 strain growth, BacTiter-Glo luminescence, 24 h; shares compounds with TIM10 inh; AID 463215, 2010; 63% of 4,600 active;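 active = inhibition of yeast growth at or above a set limit in either of two replicates at 10 µM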;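 note: this counterscreen used the strain with wild-type TIM10; 0% = yeast with DMSO and 100% = medium wells lacking yeast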
Starred values were filed as active, the others as inactive; ? = inconclusive; . = no result shown. Only some compounds are listed: those with a hit (about 4.7% of all), similar ones and a draw of the others.

SMILES	PfHsp90 set2	tim23-1 inh	tim10-1 inh	SKKanGAS inh	TIM10 inh	Calb FLC	TIM10 conf
O=C(COC(=O)c1ccc([N+](=O)[O-])s1)Nc1cccc(S(=O)(=O)NC2=NCCCCC2)c1	-11	4	9	7	21	1	.
COc1cc(SC)ccc1C(=O)Nc1ncc(Cl)cc1Cl	-4	9	17	-13	48*	-2	-8
CSCCC(NC(=O)c1ccco1)C(=O)N1CCN(c2ccccc2O)CC1 (stereo not drawn)	3	.	.	.	.	.	.
CCOC(=O)[C@H]1[C@H]2COc3ccc(OC)cc3[C@@H]2N2C(=O)CN(Cc3ccccc3)C(=O)[C@@]12C	-15	14	10	.	5	.	.
O=C(Nc1ccc(N2CCN(Cc3ccccc3F)CC2)cc1)c1ccccc1[N+](=O)[O-]	-16	11	3	-2	-8	1	.
O=C(COC(=O)c1ccc([N+](=O)[O-])s1)Nc1ccccc1	10	40	17	4	46*	-1	-7
O=C(NCc1ccccc1)c1cc(-c2cccs2)on1	-5	11	6	-6	-7	-15	.
FC(F)Oc1ccc(NC(=S)NCc2ccccc2)cc1Cl	.	24	31	4	50*	-13	33*
CC1CCN(c2ccccc2NC(=S)NC(=O)c2ccco2)CC1	-3	34	34	18	43*	11	40*
Cc1cccc(NC(=S)N/N=C/C(C)c2ccccc2)c1C (stereo not drawn)	-6	20	31	10	41*	9	36*
Cc1ccc(O)c(C(=O)/C=C/c2ccc3c(c2)OCCCO3)c1	-7	37	38	-48	49*	?	56*
CCOC(=O)c1nnn(-c2ccc([N+](=O)[O-])cc2[N+](=O)[O-])c1C	12	44	23	5	41*	27	37*
COc1cccc(C2NC(=O)c3ccccc3O2)c1OCc1ccccc1F (stereo not drawn)	-81	27	27	17	43*	4	27
CC(C)C(c1nnnn1C1CCCC1)N1CCc2ccccc21 (stereo not drawn)	-39	39	36	.	14	-1	.
CCc1c(-c2ccccc2)nc2sc3c(c2c1N)CCCC3	12	35	38	15	45*	-4	49*
NC1=NC(=O)/C(=C/c2ccc(Br)cc2)S1	-14	-11	-28	-6	-7	-4	.
O=C(Cc1ccccc1)Nc1nc2ccccc2[nH]1	0	26	29	1	22	4	.
Cc1cccc(CCNCc2c(C(=O)O)c(C)n(-c3ccccc3)c2C)c1	-5	14	21	2	8	5	.
O=C(c1c(Cl)nc2sccn12)N(C(=O)c1c(Cl)nc2sccn12)c1ccc(Cl)cn1	0	48	27	-6	42*	22	22
c1ccc2[nH]c(CSc3nc4ccccc4s3)nc2c1	-6	23	33	17	68*	-1	59*
CCN(CCNC(=O)C1CCCN(c2ncnc3c2nc2n3CCCCC2)C1)Cc1ccccc1 (stereo not drawn)	2	1	2	5	71*	0	1
Cc1ccc(N=CC2=C(O)CC(c3ccccc3Cl)CC2=O)cc1 (stereo not drawn)	.	21	33	2	24	8	.
O=C(N/N=C/c1ccc2c(c1)OCO2)c1cc2ccccc2o1	4	-2	-3	-10	-1	3	.
COc1ccc(NC(=S)N/N=C2\CC(C)(C)Oc3ccc(O)cc32)cc1	-27	16	35	7	41*	-6	-11
CCC(C(=O)Nc1ccc(S(=O)(=O)Nc2ncccn2)cc1)c1ccccc1 (stereo not drawn)	25	-3	12	0	7	-10	.
SMILES	PfHsp90 set2	tim23-1 inh	tim10-1 inh	SKKanGAS inh	TIM10 inh	Calb FLC	TIM10 conf
COC(=O)/C(N=Nc1cccc(C(F)(F)F)c1)=C(\C)O	-19	15	26	-5	8	-4	.
Cc1nc(NCCN2CCOCC2)c2oc3ccccc3c2n1	-28	-4	-6	-5	-6	-6	.
O=C(Nc1ccc(Cl)c(C(=O)N2CCOCC2)c1)c1ccccc1	2	13	12	7	-1	-3	.
C=CCN(c1ccc(C(=O)NCCN2CCOCC2)cc1)S(C)(=O)=O	5	-6	-8	-19	-8	-3	.
O=C(NCc1ccco1)/C(=C/c1ccc(Br)cc1)NC(=O)c1ccco1	-30	5	14	0	-3	13	.
CCN(CC)CC(C)CNC(=O)C1(O)c2ccccc2NC(=O)N1c1ccc(Cl)c(Cl)c1 (stereo not drawn)	0	-5	-11	5	10	-3	.
COc1nccc(C(F)(F)F)c1C(=O)NC(=O)Nc1c(C)cccc1C	0	13	7	25	40*	-15	6
COc1ccc(/C(C)=N/NC(=S)NCCc2ccccc2)c(O)c1	14	27	28	?	43*	-18	37*
O=C(COC(=O)c1ccccc1Nc1ccc(SC(F)F)cc1)NC1CC1	5	27	31	41	51*	4	37*
CS(=O)(=O)N(CC(=O)O)Cc1cccc(CN(CC(=O)O)S(C)(=O)=O)c1	2	5	-16	1	-2	13	.
Cn1c(SCC(=O)N(Cc2ccccc2)C(C)(C)C)nc2ccccc21	-16	49	33	-3	40*	6	24
Cc1ccc(/C=C/C(=O)c2cc(Br)ccc2OC(=O)c2ccco2)cc1	-14	40	37	19	47*	1	44*
Cc1ccc(CN2CCCN(C)CC2)c(C)c1	8	2	5	-2	-13	-6	.
CC(NC(=O)/C(C#N)=C/c1ccc(Cl)c([N+](=O)[O-])c1)c1ccccc1 (stereo not drawn)	.	-91	20	5	63*	-2	57*
COc1ccc(CN2CCC(Oc3cc(C(=O)NC4CC4)ccc3OC)CC2)c(O)c1	2	0	-10	-2	83*	-4	0
CCOC(=O)c1c(N)sc2c(OCC)c(Br)ccc12	25	47	30	-5	41*	29	23
Cc1ccc2c(C)c(C(=O)NCCc3ccco3)oc2c1C	8	24	17	-12	97*	13	9
COc1ccc(/C=C/C(=O)Nc2ccc(NC(C)=O)cc2)cc1S(=O)(=O)N1CCOCC1	-14	3	10	10	96*	4	-18
CC1CC(NC(=O)c2c(O)nc3ccccn3c2=O)CC(C)(C)C1 (stereo not drawn)	-8	.	.	.	.	.	.
